Reference: PubChem BioAssay (NCATS)
Inconclusive results are not listed. The list shows a part of the results. Calls of active or inactive are those of the source. Unless noted, calls follow the shape of the dose curve; as a rule, active = well fitted curve in the direction sought with a large enough effect; inconclusive = small, poorly fitted or top-dose-only effect, or another doubt; inactive = no such curve, though single readings can be large; an effect the other way counts as inactive or inconclusive.

Tests used:
[1] = molecular target: DNA polymerase iota (Homo sapiens) (UniProt Q9UNA4); test: qHTS for Inhibitors of Polymerase Iota: Confirmatory Assay for Cherry-picked Compounds (AID 720496); conditions: Pol iota primer extension, TAMRA/BHQ fluorescence; also: potency is read from the fitted curve at half-maximal effect
Sequence of DNA polymerase iota (Homo sapiens) (Q9UNA4 whole entry, looked up): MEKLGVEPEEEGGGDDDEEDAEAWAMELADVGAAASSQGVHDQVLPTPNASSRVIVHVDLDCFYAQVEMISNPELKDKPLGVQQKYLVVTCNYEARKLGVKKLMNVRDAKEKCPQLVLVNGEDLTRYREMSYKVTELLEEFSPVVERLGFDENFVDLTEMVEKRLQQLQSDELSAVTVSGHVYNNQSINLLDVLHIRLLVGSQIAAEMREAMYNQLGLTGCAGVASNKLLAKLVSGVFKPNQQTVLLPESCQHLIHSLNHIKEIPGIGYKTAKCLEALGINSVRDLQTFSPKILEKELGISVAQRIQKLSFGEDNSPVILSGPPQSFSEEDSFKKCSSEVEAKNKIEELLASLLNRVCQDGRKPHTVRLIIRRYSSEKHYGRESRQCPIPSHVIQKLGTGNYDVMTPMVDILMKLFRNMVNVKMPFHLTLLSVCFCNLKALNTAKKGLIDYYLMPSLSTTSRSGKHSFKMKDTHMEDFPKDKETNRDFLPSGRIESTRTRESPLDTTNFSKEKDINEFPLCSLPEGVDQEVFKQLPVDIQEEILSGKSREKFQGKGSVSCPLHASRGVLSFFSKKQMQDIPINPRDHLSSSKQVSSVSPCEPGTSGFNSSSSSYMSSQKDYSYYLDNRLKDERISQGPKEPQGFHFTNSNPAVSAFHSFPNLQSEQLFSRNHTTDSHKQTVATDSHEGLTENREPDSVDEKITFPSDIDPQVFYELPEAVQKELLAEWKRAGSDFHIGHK
Outline: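 Read-out is TAMRA fluorescence (525 nm excitation, 598 nm emission) at 0 and 10 min. It reflects strand displacement from a BHQ-2-quenched template by 10 nM Pol iota, with 50 nM final substrate after 15 min compound preincubation.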

[2] = molecular target: Rap guanine nucleotide exchange factor 3 (Homo sapiens) (UniProt O95398); test: Confirmatory qHTS for antagonist of cAMP-regulated guanine nucleotide exchange factor 3 (EPAC1) (AID 1645880); conditions: EPAC1 Rap1B-BODIPY-GDP exchange, fluorescence; activity, negative = inhibition: at 115 µM (top of the series); also: nearly all actives have a fitted effect of over 55% in size; also: potency is read from the fitted curve at half-maximal effect;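 as to activity, negative = inhibition: plate controls were DMSO only for no effect and full effect of the ATA control for full effect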
Sequence of Rap guanine nucleotide exchange factor 3 (Homo sapiens) (O95398 whole entry, looked up): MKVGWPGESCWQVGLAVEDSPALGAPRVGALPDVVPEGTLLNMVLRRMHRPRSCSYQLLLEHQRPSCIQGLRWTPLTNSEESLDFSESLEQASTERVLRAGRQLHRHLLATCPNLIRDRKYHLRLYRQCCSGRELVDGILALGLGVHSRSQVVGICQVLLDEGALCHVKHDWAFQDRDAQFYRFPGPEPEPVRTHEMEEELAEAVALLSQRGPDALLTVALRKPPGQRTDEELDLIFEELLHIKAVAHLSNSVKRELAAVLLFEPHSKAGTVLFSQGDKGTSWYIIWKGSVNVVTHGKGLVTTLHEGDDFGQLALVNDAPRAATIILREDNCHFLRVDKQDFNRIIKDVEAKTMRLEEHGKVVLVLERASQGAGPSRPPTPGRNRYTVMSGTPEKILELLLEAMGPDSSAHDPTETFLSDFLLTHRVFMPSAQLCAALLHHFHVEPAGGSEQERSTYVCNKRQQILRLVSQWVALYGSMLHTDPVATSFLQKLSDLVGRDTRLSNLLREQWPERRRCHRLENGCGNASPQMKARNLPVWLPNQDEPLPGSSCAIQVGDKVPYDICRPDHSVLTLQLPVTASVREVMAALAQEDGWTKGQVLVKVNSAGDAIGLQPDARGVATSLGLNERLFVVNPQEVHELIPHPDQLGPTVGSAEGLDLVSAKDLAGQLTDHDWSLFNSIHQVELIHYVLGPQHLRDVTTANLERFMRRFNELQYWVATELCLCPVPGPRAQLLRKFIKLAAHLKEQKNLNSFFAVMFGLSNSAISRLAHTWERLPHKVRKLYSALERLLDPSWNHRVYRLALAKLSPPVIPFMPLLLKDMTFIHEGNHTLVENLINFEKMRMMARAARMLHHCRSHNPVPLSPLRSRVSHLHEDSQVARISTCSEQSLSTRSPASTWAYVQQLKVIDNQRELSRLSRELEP
Outline: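 Nucleotide exchange uses 100 nM EPAC1, 250 nM RAP1B-BODIPY-GDP and 50 uM GDP, with compounds in a concentration-titration series. After 5 min at room temperature, fluorescence (480 nm ex/540 nm em) is read every 5 min for 30 min. Data are normalized to control ATA and DMSO.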

[3] = molecular target: Rap guanine nucleotide exchange factor 3 (Homo sapiens) (UniProt O95398); test: Confirmatory qHTS for agonist of cAMP-regulated guanine nucleotide exchange factor 3 (EPAC1) (AID 1645881); conditions: EPAC1 Rap1B BODIPY-GDP exchange fluorescence; series mostly up to 154 µM; also: nearly all actives have a fitted effect of over 75% in size; also: potency is read from the fitted curve at half-maximal effect;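 as to activation: EPAC1 catalysed release of BODIPY-GDP from Rap1B seen as fluorescence loss; 100% = effect of cAMP agonist control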
[4] = molecular target: Rap guanine nucleotide exchange factor 4 (Homo sapiens) (UniProt Q8WZA2); test: Confirmatory qHTS for agonist of cAMP-regulated guanine nucleotide exchange factor 4 (EPAC2) (AID 1645884); conditions: EPAC2 GEF activity, Rap1B-BODIPY-GDP fluorescence; series mostly up to 154 µM;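 also: nucleotide exchange releases bodipy-GDP from Rap1 and this lowers its fluorescence; nearly all actives have a fitted effect of over 65% in size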; also: potency is read from the fitted curve at half-maximal effect; as to activation: % is scaled to controls: 0 for no effect and ±100 for the full control effect
Sequence of Rap guanine nucleotide exchange factor 4 (Homo sapiens) (Q8WZA2 whole entry, looked up): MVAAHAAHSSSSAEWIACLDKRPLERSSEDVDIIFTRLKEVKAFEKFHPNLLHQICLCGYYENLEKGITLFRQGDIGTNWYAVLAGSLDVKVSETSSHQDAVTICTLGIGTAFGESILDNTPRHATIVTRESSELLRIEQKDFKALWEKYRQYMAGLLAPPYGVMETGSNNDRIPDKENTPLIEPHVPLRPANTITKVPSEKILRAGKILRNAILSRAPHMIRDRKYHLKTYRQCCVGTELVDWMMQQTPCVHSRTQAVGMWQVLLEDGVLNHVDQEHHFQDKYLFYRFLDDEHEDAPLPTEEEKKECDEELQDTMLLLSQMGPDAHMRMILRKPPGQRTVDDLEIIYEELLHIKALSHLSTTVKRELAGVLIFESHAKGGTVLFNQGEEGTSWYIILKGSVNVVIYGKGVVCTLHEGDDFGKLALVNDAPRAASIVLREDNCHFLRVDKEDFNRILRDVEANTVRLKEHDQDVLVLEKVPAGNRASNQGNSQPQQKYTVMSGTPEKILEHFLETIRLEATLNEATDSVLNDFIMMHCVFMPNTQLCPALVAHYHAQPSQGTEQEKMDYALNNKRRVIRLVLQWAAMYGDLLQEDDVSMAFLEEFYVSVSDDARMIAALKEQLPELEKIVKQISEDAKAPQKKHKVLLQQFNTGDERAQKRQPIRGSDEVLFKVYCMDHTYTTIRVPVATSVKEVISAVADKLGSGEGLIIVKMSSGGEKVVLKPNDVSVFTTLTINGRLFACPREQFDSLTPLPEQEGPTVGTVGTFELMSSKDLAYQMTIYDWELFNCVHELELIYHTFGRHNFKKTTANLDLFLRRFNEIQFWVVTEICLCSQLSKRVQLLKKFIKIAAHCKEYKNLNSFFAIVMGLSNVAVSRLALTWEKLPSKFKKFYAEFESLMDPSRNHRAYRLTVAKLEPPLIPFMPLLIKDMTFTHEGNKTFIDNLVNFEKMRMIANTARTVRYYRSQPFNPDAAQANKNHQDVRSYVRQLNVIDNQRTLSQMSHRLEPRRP

[5] = molecular target: Rap guanine nucleotide exchange factor 4 (Homo sapiens) (UniProt Q8WZA2); test: Confirmatory qHTS for antagonist of cAMP-regulated guanine nucleotide exchange factor 4 (EPAC2) (AID 1645885); conditions: EPAC2 Rap1B-BODIPY-GDP exchange fluorescence, biochemical; series mostly up to 12.7 µM; also: nearly all actives have a fitted effect of over 25% in size; also: potency is read from the fitted curve at half-maximal effect
[6] = molecular target: Rap guanine nucleotide exchange factor 3 (Homo sapiens) (UniProt O95398); test: Counterscreen qHTS for antagonist of cAMP-regulated guanine nucleotide exchange factor 3 (EPAC1) (AID 1645888); conditions: Rap1B-BODIPY-GDP nucleotide exchange, fluorescence; series mostly up to 154 µM;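 also: fluorescence loss as bound BODIPY-GDP is released from Rap1B; % of control where 0% means no effect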
Outline: (§1)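 Rap1B-BODIPY-GDP 250 nM + GDP 50 uM; cpds 7-pt, final 9.74 nM–152 uM (activator mode) or from 7.32 nM upwards (inhibitor mode); RT; FI 480/540 nm at 5 and 30 min, then ± cAMP, reread.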

[7] = molecular target: Rap guanine nucleotide exchange factor 3 (Homo sapiens) (UniProt O95398); test: Counterscreen qHTS for agonist of cAMP-regulated guanine nucleotide exchange factor 3 (EPAC1) (AID 1645889); conditions: EPAC1 Rap1B-BODIPY-GDP exchange, fluorescence; series mostly up to 154 µM; also: nearly all actives have a fitted effect of over 40% in size; also: potency is read from the fitted curve at half-maximal effect; as to activation: % of control where 0% means no effect
Outline: as §1

[8] = molecular target: Tumor susceptibility gene 101 protein (Homo sapiens) (UniProt Q99816); test: qHTS Assay for Iinhibitors of HIV-1 Budding by Blocking the Interaction of PTAP/TSG101: Hit Validation (AID 651600); conditions: PTAP peptide/TSG101 UEV interaction, biochemical assay; series mostly up to 57.5 µM; also: nearly all actives have a fitted effect of over 70% in size; also: potency is read from the fitted curve at half-maximal effect
Sequence of Tumor susceptibility gene 101 protein (Homo sapiens) (Q99816 whole entry, looked up, the tested form may be a part): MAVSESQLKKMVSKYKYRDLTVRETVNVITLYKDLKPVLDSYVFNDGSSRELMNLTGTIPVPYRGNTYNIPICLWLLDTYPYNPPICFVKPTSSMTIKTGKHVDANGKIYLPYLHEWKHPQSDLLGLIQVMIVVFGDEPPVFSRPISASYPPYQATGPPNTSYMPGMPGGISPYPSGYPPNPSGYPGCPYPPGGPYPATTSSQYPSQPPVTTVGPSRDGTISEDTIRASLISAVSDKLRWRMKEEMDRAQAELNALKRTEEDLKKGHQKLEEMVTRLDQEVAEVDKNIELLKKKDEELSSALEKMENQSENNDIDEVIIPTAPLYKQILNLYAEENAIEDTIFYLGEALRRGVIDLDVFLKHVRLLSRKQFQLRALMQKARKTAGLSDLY
Outline: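 FITC-PTAP peptide (50 nM final) binding to Tsg101 binding domain (10 uM final) was measured by polarization after 20 min at r.t. with compounds, in 10 mM HEPES pH 7.5 buffer with 0.15 M NaCl and 0.01% Tween 20.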

[9] = molecular target: Lysosomal acid glucosylceramidase (Homo sapiens) (UniProt P04062); test: Glucocerebrosidase-p2 (AID 348; in the data active = potency below about 10 µM; also: potency is read from the fitted curve at half-maximal effect); conditions: purified GBA, blue fluorogenic substrate, 40 min
Sequence of Lysosomal acid glucosylceramidase (Homo sapiens) (P04062 whole entry, looked up): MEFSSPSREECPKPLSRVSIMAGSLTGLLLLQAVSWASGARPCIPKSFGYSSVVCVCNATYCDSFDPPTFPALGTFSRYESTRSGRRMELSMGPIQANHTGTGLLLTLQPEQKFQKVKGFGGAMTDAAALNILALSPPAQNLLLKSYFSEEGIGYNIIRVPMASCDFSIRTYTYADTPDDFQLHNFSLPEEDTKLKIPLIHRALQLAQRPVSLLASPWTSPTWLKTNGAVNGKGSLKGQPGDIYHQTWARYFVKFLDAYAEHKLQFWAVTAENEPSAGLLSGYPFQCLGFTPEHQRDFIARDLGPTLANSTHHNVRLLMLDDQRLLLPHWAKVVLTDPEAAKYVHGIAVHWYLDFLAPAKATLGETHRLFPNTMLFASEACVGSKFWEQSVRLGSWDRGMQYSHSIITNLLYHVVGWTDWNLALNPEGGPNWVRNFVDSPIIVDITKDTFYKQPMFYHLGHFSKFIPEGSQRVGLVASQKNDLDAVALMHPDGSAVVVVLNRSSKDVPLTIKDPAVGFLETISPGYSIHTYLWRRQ
Outline: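 Compounds titrated from 0.6 nM upwards against 0.2 nM enzyme in pH 5.9 citric acid/KH2PO4, taurocholate, tween-20; blue fluorogenic substrate 80 uM, 40 min room temperature, stopped and read Ex 365/Em 440 for AC50.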

[10] = AP1 Signaling Pathway (AID 357; active = well fitted curve in either direction with a large enough effect, not every such curve was filed as active; also: % is scaled to controls: 0 for no effect and ±100 for the full control effect); conditions: ME-180 AP-1-bla reporter, EGF-induced, beta-lactamase ratio, 5 h; at 7.69 µM (top of the series) unless noted
Outline: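 ME-180 cells with beta-lactamase reporter under AP-1 response element, stimulated with EC50 EGF; compounds tested in titration series, 5 h at 37 °C. CCF4 substrate added 2.5 h at room temperature; 460/530 nm emission ratio gave %activity and AC50.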

[11] = molecular target: Cytochrome P450 1A2 (Homo sapiens) (UniProt P05177); test: p450-cyp1a2 (AID 410; calls by dose curve; also: potency is read from the fitted curve at half-maximal effect); conditions: recombinant CYP1A2, luciferin-ME demethylation, luminescence; series mostly up to 57 µM
Outline: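 20nM CYP1A2 with 100uM Luciferin-ME (at Km) in 100mM KPO4; compound preincubated 10 min, NADPH regeneration added, 60 min at room temperature. Luciferin quantified by luminescence after detection reagent; normalized to 57 uM furafylline.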

[12] = Stat Signaling Pathway (AID 446; active = well fitted curve in either direction with a large enough effect, not every such curve was filed as active;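 also: ME-180 cervical cancer cells given 40 pM IL-6 alongside compound; SIE-controlled beta-lactamase reporter measured as 460/530 nm FRET emission ratio; % is scaled to controls: 0 for no effect and ±100 for the full control effect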); conditions: ME-180 (cervical carcinoma) SIE beta-lactamase reporter, IL-6 stimulated, 5 h; series mostly up to 7.69 µM
Outline: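 IL-6/STAT signaling read in ME-180 cells via an SIE beta-lactamase reporter. Stimulus was 40 pM IL-6 (its AC50) for 5 hrs, so both activation and inhibition register.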

[13] = molecular target: Glucocorticoid receptor (Homo sapiens) (UniProt P04150); test: GR-GFP Redistribution (AID 450;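 active = compounds whose dose series gives a full or clear partial fitted curve of increased nuclear translocation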; also: potency is read from the fitted curve at half-maximal effect); conditions: U2OS GR-GFP nuclear translocation, laser cytometry, 2 h
Sequence of Glucocorticoid receptor (Homo sapiens) (P04150 whole entry, looked up, the tested form may be a part): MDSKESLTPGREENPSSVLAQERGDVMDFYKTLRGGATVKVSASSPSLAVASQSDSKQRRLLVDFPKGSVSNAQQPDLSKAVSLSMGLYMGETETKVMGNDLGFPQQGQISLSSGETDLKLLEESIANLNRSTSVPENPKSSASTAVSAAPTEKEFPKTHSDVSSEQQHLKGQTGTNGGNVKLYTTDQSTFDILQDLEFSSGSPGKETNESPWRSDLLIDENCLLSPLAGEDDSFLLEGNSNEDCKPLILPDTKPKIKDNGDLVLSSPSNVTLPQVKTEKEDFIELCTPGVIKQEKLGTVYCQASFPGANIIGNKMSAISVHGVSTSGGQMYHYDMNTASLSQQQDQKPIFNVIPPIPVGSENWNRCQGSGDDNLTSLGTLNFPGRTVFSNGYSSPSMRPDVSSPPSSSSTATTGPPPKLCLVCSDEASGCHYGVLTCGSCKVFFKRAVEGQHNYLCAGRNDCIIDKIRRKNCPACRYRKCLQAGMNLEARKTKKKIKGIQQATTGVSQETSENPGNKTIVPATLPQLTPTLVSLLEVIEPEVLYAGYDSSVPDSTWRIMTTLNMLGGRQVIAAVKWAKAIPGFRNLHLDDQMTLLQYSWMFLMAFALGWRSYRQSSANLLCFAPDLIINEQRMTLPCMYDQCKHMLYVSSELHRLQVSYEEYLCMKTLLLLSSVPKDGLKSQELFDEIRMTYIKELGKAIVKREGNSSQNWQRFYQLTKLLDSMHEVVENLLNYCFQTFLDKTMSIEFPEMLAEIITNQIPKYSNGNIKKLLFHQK

[14] = molecular target: Glucocorticoid receptor (Homo sapiens) (UniProt P04150); test: GR-EFC Redistribution (AID 451; calls by dose curve; also: potency is read from the fitted curve at half-maximal effect); conditions: CHO-K1 GR-EFC translocation, beta-gal luminescence, 2 h
Outline: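 Translocation of GR-ED fusion to nuclear EA restores b-gal, read by luminescence after 1 h room-temperature detection. Engineered CHO-K1 biosensor cells, 1,000/well, exposed 2 h at 37 C to titrations up to 46 uM final.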

[15] = molecular target: Mitogen-activated protein kinase 10 (Mus musculus) (UniProt Q61831); test: JNK3 AlphaScreen Assay (AID 530; active = well fitted curve in either direction with a large enough effect, not every such curve was filed as active;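 also: kinase came from lysate of stimulated human HepG2 cells; signal reports phosphorylation of biotinylated GST-cJun 1-79 at Ser73 with 10 µM ATP; % is scaled to controls: 0 for no effect and ±100 for the full control effect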); conditions: JNK3 lysate, c-Jun phosphorylation; series mostly up to 57.1 µM
Outline: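 Compound titrations were preincubated 15 minutes at room temperature with substrate, antibody and pre-activated JNK3-containing HepG2 lysate. Reactions were started with 10 uM ATP and stopped with EDTA-containing bead buffer for AlphaScreen detection.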

[16] = molecular target: 3',5'-cyclic-AMP phosphodiesterase 4B (Homo sapiens) (UniProt Q07343); test: qHTS Assay for Inhibitors of PDE-IV (AID 607; active = well fitted activation curve with a large enough effect in the main read-out, with a control signal flat, not every such curve was filed as active; also: % of control where 0% means no effect); conditions: HEK293 ACTOne CNG channel cells, membrane potential fluorescence; series mostly up to 22.9 µM
Outline: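 Live HEK293 cells with a modified cyclic nucleotide-gated (CNG) channel report intracellular cAMP via membrane-potential dye fluorescence (ex 535/em 590 nm). Endogenous PDE-IV was targeted. Compounds were tested at up to 22.9 uM final; RO 20-1724 100 uM served as control.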

[17] = molecular target: Cytochrome P450 2D6 (Homo sapiens) (UniProt P10635); test: qHTS Assay for Inhibitors and Substrates of Cytochrome P450 2D6 (AID 891); conditions: recombinant CYP2D6, luciferin-ME EGE luminescence; series mostly up to 57.1 µM; also: potency is read from the fitted curve at half-maximal effect; nearly all actives have a fitted effect of over 60% in size
Outline: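 Human CYP2D6 (5 nM) with 30 uM Luciferin-ME EGE (at Km) in 100 mM KPO4, compound preincubated 10 min, then NADPH regeneration system for 60 min at room temperature. Luciferin read by luminescence; normalized to 1.43 uM quinidine.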

[18] = molecular target: Cytochrome P450 2C19 (Homo sapiens) (UniProt P33261); test: qHTS Assay for Inhibitors and Substrates of Cytochrome P450 2C19 (AID 899); conditions: recombinant CYP2C19, luciferin-H EGE luminescence; series mostly up to 57.1 µM; also: potency is read from the fitted curve at half-maximal effect; nearly all actives have a fitted effect of over 60% in size
Sequence of Cytochrome P450 2C19 (Homo sapiens) (P33261 whole entry, looked up): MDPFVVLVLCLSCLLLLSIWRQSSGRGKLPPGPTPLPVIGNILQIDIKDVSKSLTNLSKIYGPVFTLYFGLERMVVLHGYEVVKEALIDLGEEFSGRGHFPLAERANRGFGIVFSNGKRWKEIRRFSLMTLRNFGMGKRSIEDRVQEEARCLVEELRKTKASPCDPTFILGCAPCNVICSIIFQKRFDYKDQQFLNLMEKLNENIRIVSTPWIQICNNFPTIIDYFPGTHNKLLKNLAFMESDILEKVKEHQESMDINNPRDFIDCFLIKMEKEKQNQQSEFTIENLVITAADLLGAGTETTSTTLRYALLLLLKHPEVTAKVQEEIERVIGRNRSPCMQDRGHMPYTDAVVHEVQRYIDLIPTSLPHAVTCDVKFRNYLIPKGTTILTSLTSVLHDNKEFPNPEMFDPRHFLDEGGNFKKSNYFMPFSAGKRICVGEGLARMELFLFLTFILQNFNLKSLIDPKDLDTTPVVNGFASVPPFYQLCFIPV
Outline: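 Luminescence readout of luciferin formed from 10uM Luciferin-H EGE (KM level) by 5 nM CYP2C19 in 50mM KPO4. 60 min NADPH-driven reaction at 37C after 10 min compound preincubation; data scaled to 57uM ketoconazole inhibition.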

[19] = qHTS for Inhibitors of Plasmodium falciparum (DD2) proliferation (AID 504314);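 also: parasite DNA measured by SYBR Green fluorescence after red cell lysis; plate controls were DMSO vehicle for no effect and artemisinin wells for full effect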; conditions: P. falciparum Dd2 in erythrocytes, SYBR Green growth, 72 h; series mostly up to 1.12 µM
Outline: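 Fluorescence read-out (ex 485/em 535 nm) of SYBR Green-stained parasite DNA quantifies intraerythrocytic growth. Cultures at 0.3% parasitemia and 2.5% hematocrit were treated for 72 h; data normalized to DMSO and 0.29 uM artemisinin wells.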

[20] = qHTS for Inhibitors of Plasmodium falciparum (GB4) proliferation (AID 504315);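 also: 0% = DMSO vehicle and -100% = 0.29 µM artemisinin control; nearly all actives have a fitted effect of over 50% in size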; conditions: P. falciparum GB4 in erythrocytes, SYBR Green DNA, 72 h; series mostly up to 6.7 µM
Outline: (§2)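 Erythrocytes infected with P. falciparum line (0.3% parasitemia, 2.5% hematocrit final) incubated with compounds 72 h at 37 °C, 5% CO2; SYBR Green lysis buffer added, fluorescence read next day. Normalized to 0.29 uM artemisinin and DMSO.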

[21] = qHTS for Inhibitors of Plasmodium falciparum (7G8) proliferation (AID 504316);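 also: 0% = DMSO vehicle and -100% = 0.29 µM artemisinin full kill; nearly all actives have a fitted effect of over 65% in size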; conditions: P. falciparum 7G8 in erythrocytes, SYBR Green DNA, 72 h; series mostly up to 6.7 µM
Outline: as §2

[22] = qHTS for Inhibitors of Plasmodium falciparum (CP250) proliferation (AID 504320);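 also: plate controls were DMSO vehicle for no effect and 0.29 µM artemisinin control for full effect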; conditions: P. falciparum CP250 in erythrocytes, SYBR Green DNA, 72 h; series mostly up to 6.7 µM
Outline: as §2

NC1=CC(=O)C(=O)c2cccnc21
active: Potency [1] 42.3 µM | Potency [2] 10 µM
inactive: Potency [3] | activation [4] 3.71% [at 17.1 µM, percent relative to cAMP agonist control] | Potency [5] | activity change, negative = inhibition [6] -7.69% [at 30.8 µM] | activation [7] 11.2% [at 30.8 µM]

Cn1c(/C(C#N)=C/c2ccc(-c3ccc(S(N)(=O)=O)cc3)o2)nc2ccccc21
active: Potency [5] 95.3 µM
inactive: Potency [8] | Potency [2] | Potency [3] | Potency [4] | Potency [6]

CC(C)=CCC1=C(OCC(=O)O)C(=O)c2ccccc2C1=O
inactive: Potency [9] > 11.4 µM | activity change, negative = inhibition [10] 18.8% | outcome [12] | Potency [13] > 46 µM | Potency [14] > 9.22 µM | activity change, negative = inhibition [15] 15.2% [at 11.4 µM] | Potency [16] | Potency [3] | Potency [4] | Potency [5] | Potency [6]
active: Potency [11] 0.501 µM | Potency [17] 3.16 µM | Potency [18] 1.26 µM | Potency [2] 84.9 µM

CC(=O)Nc1ccc(N=Cc2c(O)c(C(=O)Nc3ccccc3)cc3ccccc23)cc1
active: Potency [8] 16.3 µM
inactive: Potency [2] | Potency [3] | activation [4] -21% [at 17.1 µM, percent relative to cAMP agonist control] | Potency [5] | activity change, negative = inhibition [6] -16.4% [at 30.8 µM]

Cc1ccc(-c2cn3nc(-c4ccccc4)c(-c4ccccc4)nc3n2)cc1
active: Potency [8] 25.9 µM
inactive: Potency [2] | Potency [3] | Potency [4] | Potency [5] | Potency [6] | Potency [7]

O=C(OCCN1C(=O)c2cccc3c(N4CCOCC4)ccc(c23)C1=O)c1cccc(Cl)c1
inactive: Potency [8] | Potency [2] | Potency [6]
active: Potency [3] 89.1 µM | Potency [4] 100 µM | Potency [5] 75.7 µM | Potency [7] 3.16 µM

COc1ccc2c(c1)O[C@H](c1ccc3c(c1)OCO3)[C@@H](O)C2=O
inactive: outcome [19] | outcome [20] | outcome [21] | outcome [22] | Potency [2] | Potency [3] | activation [4] 6.45% [at 17.1 µM, percent relative to cAMP agonist control] | Potency [5] | activity change, negative = inhibition [6] -0.524% [at 30.8 µM] | activation [7] 17% [at 30.8 µM]
